Only some compounds are listed: those with a hit (about 0.97% of all), similar ones and a draw of the others.
RecA splice inh = blocks M. tuberculosis RecA intein splicing. P9WHJ3. cell-free RecA intein splicing, fluorescence. inhibition, % (no concentration beside the values). actives 0.75% (n = 290,000). AID 2221; in the data active = inhibition above about 30%
Mtb BioA inh = BioA (M. tuberculosis) enzyme inhibition | actives 0.096% (n = 360,000) | inhibition, % at 9.99 µM | purified M. tuberculosis BioA enzyme, plate reader; in the data active = inhibition above about 40%
Rv3671c protease = inhibits the M. tuberculosis serine protease Rv3671c; AID 2606; actives 0.048% (n = 320,000); inhibition, % at 5.96 µM; in the data active = inhibition above about 38%;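 also: extracellular domain of Rv3671c used as enzyme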
Target sequence (P9WHR9 whole entry, looked up, the tested form may be a part): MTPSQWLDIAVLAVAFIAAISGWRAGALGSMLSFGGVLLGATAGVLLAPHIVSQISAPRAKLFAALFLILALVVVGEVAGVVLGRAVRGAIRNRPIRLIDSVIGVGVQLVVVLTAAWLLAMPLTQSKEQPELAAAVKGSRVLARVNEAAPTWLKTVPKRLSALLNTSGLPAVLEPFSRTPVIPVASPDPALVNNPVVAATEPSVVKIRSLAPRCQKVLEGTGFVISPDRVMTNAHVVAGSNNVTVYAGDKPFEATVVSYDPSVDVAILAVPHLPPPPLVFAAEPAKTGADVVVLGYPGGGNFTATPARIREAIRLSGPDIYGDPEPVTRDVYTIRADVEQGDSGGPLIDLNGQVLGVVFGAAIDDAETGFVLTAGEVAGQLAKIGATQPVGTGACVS
TcdB GH inh = inhibitors of Clostridioides difficile toxin B glycohydrolase; P18177; TcdB glycohydrolase enzymatic assay, plate reader; inhibition, % at 9.99 µM; actives 0.24% (n = 350,000); AID 652162; in the data active = inhibition above about 10%
FadD28 FP inh = blocks FadD28 binding to the bisubstrate probe; actives 0.22% (n = 360,000); fluorescence polarization; inhibition, % at 12.5 µM; in the data active = inhibition above about 8.5%, passing the limit was not always enough
UGM FP inh = blocks M. tuberculosis UGM enzyme | P9WIQ1 | purified UGM, fluorescence polarization probe displacement | inhibition, % at 10 µM | actives 0.06% (n = 320,000) | AID 504406; in the data active = inhibition above about 10%, passing the limit was not always enough
Of the large screens only hits and unclear results are named; the others gave an inactive call.

Nc1ccc(-c2c3ccc(=O)cc-3oc3cc(O)ccc23)cc1C(=O)O	UGM FP inh 45 (no result: Mtb BioA inh)
Nc1ccc2nc(-c3cccs3)[nH]c2c1	TcdB GH inh 13
CC=Cc1ccc2n(c1=O)C[C@@H]1[C@@H](CO)[C@H](C(=O)NCCc3cn(C)cn3)N(C(=O)C3CCC3)[C@H]21 (mixture of isomers)	none (no result: RecA splice inh, Rv3671c protease, FadD28 FP inh, UGM FP inh)
COc1ccc(C2CC(=O)c3cnc(NC(=O)c4ccco4)nc3C2)cc1 (stereo unspecified)	none
COc1ccc(/C=C/C(=O)Nc2ccc(OC)nc2)cc1	none (no result: RecA splice inh)
COc1cc(/C=C2\SC(=S)N(CC(=O)O)C2=O)ccc1OS(=O)(=O)c1ccc(C)cc1	FadD28 FP inh 9.7 (no result: RecA splice inh)
COc1ccc(-c2nnn(CC(=O)c3c[nH]c4ccccc34)n2)cc1OC	FadD28 FP inh 15 (no result: TcdB GH inh)
COc1ccc(NC(=O)CNc2ccccc2N2CCCC2=O)cc1S(=O)(=O)N1CCOCC1	FadD28 FP inh 10 (no result: RecA splice inh)
COc1cccc2c1C(=O)c1c(O)c3c(c(O)c1C2=O)CC(O)(C(C)=O)CC3OC1CC(O)C(O)C(C)O1 (stereo unspecified)	FadD28 FP inh 66 (no result: RecA splice inh, Mtb BioA inh, Rv3671c protease, UGM FP inh)
COc1ccc(OC)c(Nc2nnc(C)c(=O)[nH]2)c1	none (no result: Mtb BioA inh, FadD28 FP inh)
CCCSc1nnc(NC(=O)CSc2sc3c(O)cc(=O)[nH]c3c2C#N)s1	FadD28 FP inh 15.8
CC(C)C#Cc1cnc2c(c1)C(=O)N([C@@H](C)CO)C[C@@H](C)[C@H](CN(C)Cc1ccccn1)O2	none (no result: RecA splice inh, Mtb BioA inh, Rv3671c protease, FadD28 FP inh, UGM FP inh)
O=C(C[C@H]1CC[C@H]2[C@@H](COC[C@H](O)CN2C(=O)Nc2ccc(Cl)c(Cl)c2)O1)NCc1ccc(F)cc1	none (no result: RecA splice inh, Rv3671c protease, FadD28 FP inh, UGM FP inh)
O=C(CN1C(=O)/C(=C/c2ccco2)SC1=S)Nc1ccc(O)c(C(=O)O)c1	FadD28 FP inh 36.3
Oc1ccc(Br)cc1/C=N/n1c(-c2ccccc2)n[nH]c1=S	none
O=[N+]([O-])c1cc(/C=N\Nc2ccccn2)ccc1Cl	none
COCC(=O)N1CC[C@@H]2[C@H]1c1cc(-c3ccc(F)cc3)ccc1N(C)[C@H]2CO	TcdB GH inh 15 (no result: RecA splice inh, Rv3671c protease, FadD28 FP inh, UGM FP inh)
COCC(=O)N1CC[C@H]2[C@@H]1c1cc(-c3ccc(OC)cc3)ccc1N(C)[C@H]2CO	TcdB GH inh 14 (no result: RecA splice inh, Rv3671c protease, FadD28 FP inh, UGM FP inh)
CCOC(=O)c1oc2cc(O)ccc2c(=O)c1-c1ccccc1OC	none (no result: Mtb BioA inh, TcdB GH inh)
COc1ccccc1CNC(=O)C[C@@H]1CC[C@H]2[C@@H](COC[C@@H](O)CN2C(=O)Nc2ccccc2)O1	none (no result: RecA splice inh, Rv3671c protease, FadD28 FP inh, UGM FP inh)
CCOCCCn1c(=NC(=O)c2cccs2)c(C#N)cc2c(=O)n3ccccc3nc21	UGM FP inh 15.9
CC(C)(C)C1CCc2sc(-c3nnc(CCl)o3)cc2C1 (stereo unspecified)	RecA splice inh 51 (no result: Mtb BioA inh)
O=C(NCc1ccncc1)[C@@H]1CCCN1C(=O)[C@@H]1CCCN1	TcdB GH inh 12 (no result: RecA splice inh, Mtb BioA inh, Rv3671c protease, FadD28 FP inh, UGM FP inh)
CCCC1=NN2C(=N)/C(=C\c3ccc(SCc4ccco4)o3)C(=O)N=C2S1	FadD28 FP inh 14 (no result: TcdB GH inh)
Cc1onc(-c2ccccc2Cl)c1C(=O)Nc1cnn(Cc2ccccc2)c1	TcdB GH inh 13
Oc1ccc(/C=N/N2CCN(Cc3ccccc3)CC2)cc1	TcdB GH inh 18
Cn1c2c(c(=O)n(C)c1=O)[C@@]1(C(=O)Nc3ccccc31)C(C#N)=C(N)O2	RecA splice inh 34.3 (no result: Mtb BioA inh)
O=C(C[C@H]1C=C[C@@H](NC(=O)C2CCOCC2)[C@H](CO)O1)NCc1ccncc1	none (no result: RecA splice inh, Rv3671c protease, FadD28 FP inh, UGM FP inh)
O=C(NCC1CC1)[C@H]1[C@H](CO)[C@H]2Cn3c(ccc(-c4ccccc4)c3=O)[C@H]2N1Cc1cocn1	none (no result: RecA splice inh, Rv3671c protease, FadD28 FP inh, UGM FP inh)
O=C(COC(=O)c1ccc2c(c1Cl)C(=O)c1ccccc1C2=O)NC1CC1	RecA splice inh 41 (no result: Mtb BioA inh)
COc1cc(C=C(c2nc3ccccc3s2)c2nc3ccccc3s2)ccc1O	RecA splice inh 51
Cc1nc(C)c(C(=O)Nc2cccc(F)c2)s1	Mtb BioA inh 47
O=c1cc2oc3cc(O)c(O)cc3c(-c3ccccc3O)c-2cc1O	FadD28 FP inh 80.9 (no result: RecA splice inh, Mtb BioA inh, Rv3671c protease, TcdB GH inh, UGM FP inh)
O=C(CCCN1C(=O)C(=Cc2ccc3c(c2)OCO3)SC1=S)Nc1ccc(C(=O)O)c(O)c1	none (no result: RecA splice inh, Rv3671c protease, UGM FP inh)
COc1cccc(-n2c(SCC(=O)N3CCOCC3)nnc2-c2c[nH]c3ccccc23)c1	TcdB GH inh 11
O=C1c2ccccc2C(=O)c2c1cccc2N1CCCC1	none
CCC1=NN2C(=N)/C(=C\c3cccn3-c3ccc(OC)cc3)C(=O)N=C2S1	UGM FP inh 14 (no result: Mtb BioA inh)
Cc1ccc(NC(=O)CNc2ccccc2N2CCCC2=O)cc1S(=O)(=O)N1CCOCC1	FadD28 FP inh 21 (no result: RecA splice inh, Rv3671c protease, UGM FP inh)

Screens as filed in PubChem BioAssay.
